This is an account of results in article PMC7862700, “An all-to-all approach to the identification of sequence-specific readers for epigenetic DNA modifications on cytosine”.

Test in all cases: DAPPL (digital affinity profiling via proximity ligation, sequencing); 10 mM Tris-HCl pH 7.5, 50 mM NaCl, 1 mM DTT, 4% glycerol, room temperature, 30 min; GST-TFs on glutathione beads, 16-mer random dsDNA library, 0.1% formaldehyde crosslink after washing; high values mean tight binding
What all share (settings): protein: recombinant; tags: N-terminal GST; dsDNA, one strand shown

One assay concerns the target T1, FLI1 (Homo sapiens, UniProt Q01543 1-452).
T1 sequence: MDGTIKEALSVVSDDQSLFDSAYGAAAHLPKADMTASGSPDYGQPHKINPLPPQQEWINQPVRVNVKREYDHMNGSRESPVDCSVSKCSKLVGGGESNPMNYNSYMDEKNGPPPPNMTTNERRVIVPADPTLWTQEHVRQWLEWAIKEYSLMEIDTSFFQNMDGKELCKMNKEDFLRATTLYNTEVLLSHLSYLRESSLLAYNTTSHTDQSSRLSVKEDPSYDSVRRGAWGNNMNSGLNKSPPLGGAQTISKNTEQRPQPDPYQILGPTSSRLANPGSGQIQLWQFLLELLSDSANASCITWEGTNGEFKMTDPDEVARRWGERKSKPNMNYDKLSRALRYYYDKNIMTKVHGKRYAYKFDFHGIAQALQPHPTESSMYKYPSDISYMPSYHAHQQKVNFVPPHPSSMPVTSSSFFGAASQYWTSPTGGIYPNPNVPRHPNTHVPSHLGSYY
The method in brief:
(§1)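 Pools were built from human transcription factors expressed in yeast as GST fusions, captured on glutathione beads and DNA-barcoded, along with a tag-only sample. Incubation with 200 nmole of a 16-mer random double-stranded DNA library lasted 30 min at room temperature in Tris/NaCl/DTT/glycerol buffer, and was followed by washing, 0.1% formaldehyde crosslinking, proximity ligation, PCR amplification and Illumina NextSeq500 sequencing. Binding signal is the quotient of each hexamer's read frequency for a factor and its frequency for the tag-only sample.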

A further assay deals with T2, ELK1 (Homo sapiens, UniProt P19419 1-428).
T2 sequence: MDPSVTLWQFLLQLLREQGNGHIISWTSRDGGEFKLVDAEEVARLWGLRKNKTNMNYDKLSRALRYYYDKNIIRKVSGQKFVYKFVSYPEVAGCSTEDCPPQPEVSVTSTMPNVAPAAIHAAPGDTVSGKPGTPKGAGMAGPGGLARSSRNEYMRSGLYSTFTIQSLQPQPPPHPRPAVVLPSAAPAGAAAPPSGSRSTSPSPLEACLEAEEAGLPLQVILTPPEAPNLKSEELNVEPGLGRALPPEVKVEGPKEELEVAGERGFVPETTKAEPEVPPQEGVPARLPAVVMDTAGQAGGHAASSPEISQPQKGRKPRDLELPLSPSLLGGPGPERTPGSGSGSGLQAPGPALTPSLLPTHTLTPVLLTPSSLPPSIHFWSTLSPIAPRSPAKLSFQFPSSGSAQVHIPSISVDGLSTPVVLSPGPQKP
The method in brief:
as §1

Another assay has as its target T3, GABPA (Homo sapiens, UniProt Q06546 1-454).
T3 sequence: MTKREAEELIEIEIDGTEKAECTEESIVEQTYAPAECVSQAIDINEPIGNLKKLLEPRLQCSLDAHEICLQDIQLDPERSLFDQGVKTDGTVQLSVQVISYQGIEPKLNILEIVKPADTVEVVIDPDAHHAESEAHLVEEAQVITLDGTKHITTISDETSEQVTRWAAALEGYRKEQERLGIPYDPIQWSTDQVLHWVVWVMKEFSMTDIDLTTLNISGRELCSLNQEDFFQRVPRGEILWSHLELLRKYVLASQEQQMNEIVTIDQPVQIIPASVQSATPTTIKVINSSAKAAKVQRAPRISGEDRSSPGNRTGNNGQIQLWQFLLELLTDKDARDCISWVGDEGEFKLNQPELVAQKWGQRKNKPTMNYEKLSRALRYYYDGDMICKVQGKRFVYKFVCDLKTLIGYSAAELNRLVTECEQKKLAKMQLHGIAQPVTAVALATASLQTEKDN
The gist of the method:
as §1

The next assay concerns the target T4, ERG (Homo sapiens, UniProt P11308 1-479).
T4 sequence: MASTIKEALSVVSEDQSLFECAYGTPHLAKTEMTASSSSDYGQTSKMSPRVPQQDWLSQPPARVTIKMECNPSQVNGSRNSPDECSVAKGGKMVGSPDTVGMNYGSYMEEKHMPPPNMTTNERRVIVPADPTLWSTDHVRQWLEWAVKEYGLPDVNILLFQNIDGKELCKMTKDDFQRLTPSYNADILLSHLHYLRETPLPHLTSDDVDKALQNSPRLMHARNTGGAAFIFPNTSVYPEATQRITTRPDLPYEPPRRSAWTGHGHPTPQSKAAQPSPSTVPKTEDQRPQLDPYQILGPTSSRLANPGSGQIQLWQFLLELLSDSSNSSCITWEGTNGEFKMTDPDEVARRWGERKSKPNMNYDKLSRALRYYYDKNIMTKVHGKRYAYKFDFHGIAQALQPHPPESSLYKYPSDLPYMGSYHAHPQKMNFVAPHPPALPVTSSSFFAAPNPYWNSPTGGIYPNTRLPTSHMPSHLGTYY
The gist of the method:
as §1

The target of the next assay is ELF1 (Homo sapiens, UniProt P32519 1-619). The method in brief:
as §1

The target of the next assay is T5, EHF (Homo sapiens, UniProt Q9NZC4 1-300).
T5 sequence: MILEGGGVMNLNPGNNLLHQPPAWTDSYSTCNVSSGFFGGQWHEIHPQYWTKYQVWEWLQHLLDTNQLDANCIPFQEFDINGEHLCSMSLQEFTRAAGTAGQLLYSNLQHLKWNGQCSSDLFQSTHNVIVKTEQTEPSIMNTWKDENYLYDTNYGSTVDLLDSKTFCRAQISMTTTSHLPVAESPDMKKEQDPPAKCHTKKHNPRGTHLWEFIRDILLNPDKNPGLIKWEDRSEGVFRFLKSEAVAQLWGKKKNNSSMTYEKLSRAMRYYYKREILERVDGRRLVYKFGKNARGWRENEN
The method in brief: as §1

In the next assay the target is SPI1 (Homo sapiens, UniProt P17947 1-270). The gist of the method:
as §1

The next assay deals with SPIB (Homo sapiens, UniProt Q01892 1-262). The gist of the method: as §1
The next assay concerns the target T6, ELK3 (Homo sapiens, UniProt P41970 1-407).
T6 sequence: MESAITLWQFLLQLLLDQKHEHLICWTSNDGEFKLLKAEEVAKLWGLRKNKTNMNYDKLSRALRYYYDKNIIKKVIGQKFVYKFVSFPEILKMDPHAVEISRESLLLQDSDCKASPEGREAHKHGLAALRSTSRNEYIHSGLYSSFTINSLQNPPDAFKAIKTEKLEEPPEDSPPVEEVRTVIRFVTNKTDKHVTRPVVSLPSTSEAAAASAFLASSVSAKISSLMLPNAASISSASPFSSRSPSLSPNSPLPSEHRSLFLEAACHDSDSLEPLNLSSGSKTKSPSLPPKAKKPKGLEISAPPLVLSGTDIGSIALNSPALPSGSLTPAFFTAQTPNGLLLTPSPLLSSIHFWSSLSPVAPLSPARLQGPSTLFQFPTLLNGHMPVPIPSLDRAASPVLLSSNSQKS
The method in brief:
as §1

Chain of SPIB (Q01892 whole entry): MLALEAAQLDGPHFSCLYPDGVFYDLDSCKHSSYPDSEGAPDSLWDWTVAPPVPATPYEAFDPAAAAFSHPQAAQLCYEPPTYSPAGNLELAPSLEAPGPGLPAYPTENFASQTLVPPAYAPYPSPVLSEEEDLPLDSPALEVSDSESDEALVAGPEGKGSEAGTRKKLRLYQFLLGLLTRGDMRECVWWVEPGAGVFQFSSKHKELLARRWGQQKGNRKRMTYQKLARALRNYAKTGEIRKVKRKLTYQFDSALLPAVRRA
Chain of ELF1 (P32519 whole entry): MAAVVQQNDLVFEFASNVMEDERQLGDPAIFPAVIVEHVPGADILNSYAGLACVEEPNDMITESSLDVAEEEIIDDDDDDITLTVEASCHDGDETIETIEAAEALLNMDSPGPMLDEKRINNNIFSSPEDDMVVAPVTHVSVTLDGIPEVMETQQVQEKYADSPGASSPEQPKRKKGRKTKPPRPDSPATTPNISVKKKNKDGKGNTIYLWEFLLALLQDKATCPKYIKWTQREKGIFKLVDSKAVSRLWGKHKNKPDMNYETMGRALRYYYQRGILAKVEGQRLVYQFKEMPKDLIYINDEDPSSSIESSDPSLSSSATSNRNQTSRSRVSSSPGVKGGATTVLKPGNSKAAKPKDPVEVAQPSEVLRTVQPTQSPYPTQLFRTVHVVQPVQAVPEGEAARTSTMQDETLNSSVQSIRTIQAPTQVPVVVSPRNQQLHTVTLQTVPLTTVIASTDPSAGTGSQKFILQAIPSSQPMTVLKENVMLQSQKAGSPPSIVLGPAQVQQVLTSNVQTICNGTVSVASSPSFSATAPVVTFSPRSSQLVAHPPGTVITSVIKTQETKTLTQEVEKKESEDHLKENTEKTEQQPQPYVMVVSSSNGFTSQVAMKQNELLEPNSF

ATGTTA: the binding signal in the assay with FLI1 was 1.24 fold enrichment (6-mer frequency, TF over GST control); with ELK1, 1.25 fold enrichment (6-mer frequency, TF over GST control); with GABPA it was 1.26 fold enrichment (6-mer frequency, TF over GST control); in the assay with ERG, 1.22 fold enrichment (6-mer frequency, TF over GST control); with ELF1, 1.22 fold enrichment (6-mer frequency, TF over GST control); with EHF, 1.23 fold enrichment (6-mer frequency, TF over GST control). Further, the binding signal in the assay with SPI1 was 1.13 fold enrichment (6-mer frequency, TF over GST control); in the assay with SPIB, 1.17 fold enrichment (6-mer frequency, TF over GST control); with ELK3 it was 1.15 fold enrichment (6-mer frequency, TF over GST control).
Turning to ACGTTT, the binding signal with FLI1 is 1.21 fold enrichment (6-mer frequency, TF over GST control); in the assay with ELK1 it was 1.18 fold enrichment (6-mer frequency, TF over GST control); with GABPA, 1.18 fold enrichment (6-mer frequency, TF over GST control); with ERG, 1.27 fold enrichment (6-mer frequency, TF over GST control); with ELF1, 1.17 fold enrichment (6-mer frequency, TF over GST control); with EHF, 1.16 fold enrichment (6-mer frequency, TF over GST control). Further, the binding signal with SPI1 is 1.12 fold enrichment (6-mer frequency, TF over GST control); with SPIB, 1.35 fold enrichment (6-mer frequency, TF over GST control); with ELK3 it was 1.2 fold enrichment (6-mer frequency, TF over GST control).
On to GAACCT, for which the binding signal with FLI1 is 1.09 fold enrichment (6-mer frequency, TF over GST control); with ELK1 it was 1.27 fold enrichment (6-mer frequency, TF over GST control); in the assay with GABPA, 1.06 fold enrichment (6-mer frequency, TF over GST control); with ERG it was 1.09 fold enrichment (6-mer frequency, TF over GST control); with ELF1, 1.13 fold enrichment (6-mer frequency, TF over GST control); with EHF, 1.15 fold enrichment (6-mer frequency, TF over GST control). Moreover, the binding signal is 1.11 fold enrichment (6-mer frequency, TF over GST control) with SPI1; 1.14 fold enrichment (6-mer frequency, TF over GST control) in the assay with SPIB; 1.18 fold enrichment (6-mer frequency, TF over GST control) with ELK3.
Turning to AGGTCT, the binding signal in the assay with FLI1 was 1.31 fold enrichment (6-mer frequency, TF over GST control); with ELK1 it was 1.17 fold enrichment (6-mer frequency, TF over GST control); with GABPA, 1.16 fold enrichment (6-mer frequency, TF over GST control); in the assay with ERG, 1.15 fold enrichment (6-mer frequency, TF over GST control); with ELF1 it was 1.22 fold enrichment (6-mer frequency, TF over GST control); with EHF, 1.19 fold enrichment (6-mer frequency, TF over GST control). For the same sequence, the binding signal with SPI1 is 1.11 fold enrichment (6-mer frequency, TF over GST control); with SPIB, 1.22 fold enrichment (6-mer frequency, TF over GST control); with ELK3, 1.3 fold enrichment (6-mer frequency, TF over GST control).
Turning to AATAAA, the binding signal is 1.2 fold enrichment (6-mer frequency, TF over GST control) with FLI1; 1.2 fold enrichment (6-mer frequency, TF over GST control) with ELK1; 1.27 fold enrichment (6-mer frequency, TF over GST control) with GABPA; 1.21 fold enrichment (6-mer frequency, TF over GST control) with ERG; 1.27 fold enrichment (6-mer frequency, TF over GST control) with ELF1; 1.25 fold enrichment (6-mer frequency, TF over GST control) in the assay with EHF. The binding signal with SPI1 was 1.32 fold enrichment (6-mer frequency, TF over GST control); in the assay with SPIB, 1.26 fold enrichment (6-mer frequency, TF over GST control); in the assay with ELK3 it was 1.27 fold enrichment (6-mer frequency, TF over GST control).
In the case of TCGCCC, the binding signal is 1.34 fold enrichment (6-mer frequency, TF over GST control) with FLI1; 1.4 fold enrichment (6-mer frequency, TF over GST control) with ELK1; 1.3 fold enrichment (6-mer frequency, TF over GST control) with GABPA; 1.27 fold enrichment (6-mer frequency, TF over GST control) with ERG; 1.31 fold enrichment (6-mer frequency, TF over GST control) with ELF1; 1.27 fold enrichment (6-mer frequency, TF over GST control) with EHF. In addition, the binding signal in the assay with SPI1 is 1.29 fold enrichment (6-mer frequency, TF over GST control); with SPIB it was 1.25 fold enrichment (6-mer frequency, TF over GST control); with ELK3, 1.27 fold enrichment (6-mer frequency, TF over GST control).
Consider GCTTCA, for which the binding signal is 1.35 fold enrichment (6-mer frequency, TF over GST control) with FLI1; 1.39 fold enrichment (6-mer frequency, TF over GST control) in the assay with ELK1; 1.28 fold enrichment (6-mer frequency, TF over GST control) with GABPA; 1.34 fold enrichment (6-mer frequency, TF over GST control) with ERG; 1.33 fold enrichment (6-mer frequency, TF over GST control) with ELF1; 1.4 fold enrichment (6-mer frequency, TF over GST control) in the assay with EHF. For the same sequence, the binding signal was 1.24 fold enrichment (6-mer frequency, TF over GST control) with SPI1; 1.31 fold enrichment (6-mer frequency, TF over GST control) with SPIB; 1.27 fold enrichment (6-mer frequency, TF over GST control) with ELK3.
